Test results published in the supplement of paper PMC7393113.
± gives the standard deviation of the averaged measurements.

Test system: iBMDM (immortalised mouse bone-marrow-derived macrophages), LPS-stimulated
Experiment: mitochondrial superoxide (MitoSOX fluorescence) fold increase over unstimulated control; higher = more LPS-induced mitochondrial ROS (less inhibition)
Conditions: inhibitor concentration: 500 nM, LPS: 100 ng/ml
Procedure, shortened: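 Immortalised mouse bone-marrow-derived macrophages were seeded in triplicate in black 96-well plates and moved to phenol-red-free 1% FCS/DMEM for 20 h. They were pretreated 30 min with kinase inhibitors (500 nM), loaded with 1 μM MitoSox for 10 min, then given LPS (100 ng/ml). Fluorescence (excitation/emission 510/580 nm, ClarioStar plate reader) was read every 60 min for 4 h. Mitochondrial superoxide is fold induction over untreated control macrophages, averaged over three replicates.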

SMILES | mitochondrial superoxide (time after LPS: 1 h) | mitochondrial superoxide (time after LPS: 2 h) | mitochondrial superoxide (time after LPS: 4 h)
O=C(NOCC1CC1)c1ccc(F)c(F)c1Nc1ccc(I)cc1Cl | 1.57 ± 0.11 | 1.59 ± 0.071 | 1.9 ± 0.1
CCn1cc(-c2ccnc3[nH]c(-c4cccc(CN(C)C)c4)cc23)c(-c2ccc(NC(=O)N(C)C)cc2)n1 | 1.27 ± 0.026 | 1.45 ± 0.047 | 1.71 ± 0.16
COc1cccc2cc(-c3nc([C@H]4CC[C@H](C(=O)O)CC4)n4ncnc(N)c34)[nH]c12 | 1.3 ± 0.046 | 1.39 ± 0.018 | 1.52 ± 0.017
Cc1cnc(NC(=O)Nc2cc(Br)c(C)cc2OC[C@@H]2CNCCO2)cn1 | 1.116 ± 0.011 | 1.262 ± 0.0098 | 1.55 ± 0.052
Cn1cnc(-c2cc3nccc(Oc4ccc(NC(=S)NC(=O)Cc5ccccc5)cc4F)c3s2)c1 | 1.06 ± 0.021 | 1.14 ± 0.057 | 1.26 ± 0.059
NC(=O)c1ncn([C@@H]2O[C@H](CO)[C@@H](O)[C@H]2O)c1N [Acadesine] | 1.108 ± 0.0017 | 1.2 ± 0.043 | 1.36 ± 0.027
CC(C)(C)n1nc(-c2ccc(Cl)cc2)c2c(N)ncnc21 | 1.11 ± 0.019 | 1.23 ± 0.074 | 1.31 ± 0.079
O=C(/C=C/c1ccc(O)c(O)c1)c1ccc(O)cc1O [Butein] | 1.49 ± 0.065 | 1.65 ± 0.067 | 1.85 ± 0.019
Cc1[nH]nc2ccc(-c3cncc(OC[C@@H](N)Cc4ccccc4)c3)cc12 | 1.24 ± 0.1 | 1.43 ± 0.11 | 1.68 ± 0.098
Cc1ccc(-c2nn(C(C)(C)C)c3ncnc(N)c23)cc1 | 1.18 ± 0.043 | 1.22 ± 0.055 | 1.34 ± 0.046
O=C(NC1CCNCC1)c1n[nH]cc1NC(=O)c1c(Cl)cccc1Cl | 1.13 ± 0.061 | 1.15 ± 0.041 | 1.3 ± 0.018
CCN(CC)CCCC(C)Nc1nc(C)cc(Nc2ccc3nc(C)cc(N)c3c2)n1 (stereo unspecified) | 1.35 ± 0.041 | 1.53 ± 0.051 | 1.65 ± 0.15
N#CCNC(=O)c1ccc(-c2ccnc(Nc3ccc(N4CCOCC4)cc3)n2)cc1 | 1.05 ± 0.071 | 1.17 ± 0.017 | 1.27 ± 0.13
Clc1ccc(Nc2nnc(Cc3ccncc3)c3ccccc23)cc1 [Vatalanib (PTK787) 2HCl] | 1.42 ± 0.075 | 1.5 ± 0.09 | 1.53 ± 0.057
Cc1ccc2nc(NCCN)c3ncc(C)n3c2c1 | 1.43 ± 0.036 | 1.48 ± 0.027 | 1.63 ± 0.047
O=C1Nc2ccc(I)cc2C1=Cc1cc(Br)c(O)c(Br)c1 | 1.1 ± 0.039 | 1.07 ± 0.074 | 1.09 ± 0.014
S=C(NCc1ccc2c(c1)OCO2)N1CCN(c2ncnc3c2oc2ccccc23)CC1 [Amuvatinib (MP-470)] | 1.18 ± 0.12 | 1.21 ± 0.076 | 1.15 ± 0.063
COc1cc2ncnc(Nc3ccc(F)c(Cl)c3)c2cc1NC(=O)/C=C/CN1CCCCC1 | 1.22 ± 0.031 | 1.48 ± 0.045 | 1.57 ± 0.069
Nc1ncnc2c1c(-c1cnc3[nH]ccc3c1)nn2C1CCCC1 | 1.34 ± 0.077 | 1.41 ± 0.079 | 1.57 ± 0.058
CCOc1ccn(-c2ccc(F)cc2)c(=O)c1C(=O)Nc1ccc(Oc2ccnc(N)c2Cl)c(F)c1 | 1.25 ± 0.045 | 1.28 ± 0.084 | 1.28 ± 0.017
Cc1cc(Nc2cc(N3CCN(C)CC3)nc(Sc3ccc(NC(=O)C4CC4)cc3)n2)n[nH]1 [VX-680 (Tozasertib, MK-0457)] | 1.55 ± 0.069 | 1.64 ± 0.051 | 1.73 ± 0.033
COc1ccc(S(=O)(=O)N(C(C)=O)c2ccccc2/C=C/c2cc[n+]([O-])cc2)cc1 | 1.15 ± 0.035 | 1.17 ± 0.058 | 1.32 ± 0.05
COc1cc(Nc2ncc(F)c(Nc3ccc4c(n3)NC(=O)C(C)(C)O4)n2)cc(OC)c1OC | 1.1 ± 0.027 | 1.14 ± 0.016 | 1.28 ± 0.11
Oc1cccc(-c2nc(N3CCOCC3)c3oc4ncccc4c3n2)c1 | 1.61 ± 0.025 | 1.62 ± 0.03 | 1.685 ± 0.012

SMILES | mitochondrial superoxide (time after LPS: 1 h) | mitochondrial superoxide (time after LPS: 2 h) | mitochondrial superoxide (time after LPS: 4 h)
CCS(=O)(=O)c1cccc(-c2cc(C(=O)NC3CCN(C)CC3)c(C)c3[nH]c4ncc(C)cc4c23)c1 | 1.31 ± 0.05 | 1.48 ± 0.079 | 1.64 ± 0.098
Cc1cc(CN2CCN(c3c(Br)cnc4nc(-c5ccc(N6CCN(C)CC6)cc5)[nH]c34)CC2)no1 | 1.27 ± 0.038 | 1.4 ± 0.019 | 1.68 ± 0.13
COc1cc2nccc(Oc3ccc(NC(=O)NC4CC4)c(Cl)c3)c2cc1C(N)=O [Lenvatinib (E7080)] | 1.45 ± 0.042 | 1.71 ± 0.053 | 1.73 ± 0.15
Cc1cc(Nc2cc(CN3CCOCC3)c3nc(C)c(Cc4ccc(Cl)cc4F)n3n2)n[nH]1 | 1.16 ± 0.062 | 1.23 ± 0.048 | 1.38 ± 0.035
COc1ccc(Cl)cc1NC(=O)Nc1cc(C)nc2ccccc12 | 1.42 ± 0.05 | 1.55 ± 0.055 | 1.652 ± 0.011
COc1cc(Nc2ncc(F)c(Nc3ccc4c(n3)N(COP(=O)(O)O)C(=O)C(C)(C)O4)n2)cc(OC)c1OC [Fostamatinib (R788)] | 1.29 ± 0.026 | 1.429 ± 0.0045 | 1.71 ± 0.034
CNC(=O)c1nn(C)c2c1C(C)(C)Cc1cnc(Nc3ccc(N4CCN(C)CC4)cc3)nc1-2 | 1.31 ± 0.016 | 1.38 ± 0.086 | 1.64 ± 0.064
C=CC(=O)Nc1cccc(Sc2nc(Nc3ccc(N4CCN(C)CC4)cc3)ncc2Cl)c1 | 1.24 ± 0.09 | 1.26 ± 0.035 | 1.26 ± 0.032
CCN1CCN(Cc2ccc(Nc3ncc(F)c(-c4cc(F)c5nc(C)n(C(C)C)c5c4)n3)nc2)CC1 | 1.13 ± 0.056 | 1.25 ± 0.02 | 1.36 ± 0.022
Cn1c(=O)n(-c2ccc(C(C)(C)C#N)cc2)c2c3cc(-c4cnc5ccccc5c4)ccc3ncc21 [BEZ235 (NVP-BEZ235, Dactolisib)] | 1.47 ± 0.087 | 1.47 ± 0.084 | 1.61 ± 0.076
Cc1ncc(-c2ccnc(Nc3ccc(S(C)(=O)=O)cc3)n2)n1C(C)C | 1.36 ± 0.052 | 1.46 ± 0.063 | 1.6 ± 0.11
COc1ccc(-c2ccc3c(N4CCOCC4)nc(N4C[C@@H](C)O[C@@H](C)C4)nc3n2)cc1CO | 1.29 ± 0.041 | 1.24 ± 0.037 | 1.32 ± 0.068
COc1cc2ncnc(Nc3ccc(F)c(Cl)c3)c2cc1OCCCN1CCOCC1 [Gefitinib (ZD1839)] | 1.6 ± 0.048 | 1.71 ± 0.044 | 1.77 ± 0.025
COc1cc2nccc(Oc3ccc(NC(=O)C4(C(=O)Nc5ccc(F)cc5)CC4)cc3)c2cc1OC | 1.41 ± 0.041 | 1.43 ± 0.017 | 1.51 ± 0.029
Cc1csc(-c2nnc(Nc3ccc(Oc4ncccc4-c4ccnc(N)n4)cc3)c3ccccc23)c1 | 1.35 ± 0.042 | 1.5 ± 0.038 | 1.67 ± 0.046
CCNC(=O)Nc1ccc(-c2nc3c(c(N4CCOC[C@@H]4C)n2)CCN(C2COC2)C3)cc1 | 1.42 ± 0.045 | 1.6 ± 0.039 | 1.68 ± 0.062
CN(C)Cc1cccc(N=C(c2ccccc2)c2c(O)[nH]c3cc(C(N)=O)ccc23)c1 | 1.15 ± 0.031 | 1.15 ± 0.052 | 1.26 ± 0.07
Nc1nc(N)c2nc(-c3cccc(O)c3)c(-c3cccc(O)c3)nc2n1 | 1.18 ± 0.049 | 1.23 ± 0.1 | 1.4 ± 0.12
CNC(=O)c1ccc(-c2cnc3ncc(Cc4ccc5ncccc5c4)n3n2)cc1F | 1.12 ± 0.033 | 1.36 ± 0.16 | 1.58 ± 0.14
O=C(c1cccc(Cl)c1F)N1CCN(Cc2cccc(Nc3nccs3)n2)CC1 | 1.15 ± 0.018 | 1.22 ± 0.048 | 1.37 ± 0.053
CO[C@H]1C[C@@H]2CC[C@@H](C)[C@@](O)(O2)C(=O)C(=O)N2CCCC[C@H]2C(=O)O[C@H]([C@H](C)C[C@@H]2CC[C@@H](OCCO)[C@H](OC)C2)CC(=O)[C@H](C)/C=C(\C)[C@@H](O)[C@@H](OC)C(=O)[C@H](C)C[C@H](C)/C=C/C=C/C=C/1C [Everolimus (RAD001)] | 1.37 ± 0.055 | 1.42 ± 0.028 | 1.5 ± 0.06
CS(=O)(=O)N1CCN(Cc2cc3nc(-c4cccc5[nH]ncc45)nc(N4CCOCC4)c3s2)CC1 | 1.28 ± 0.025 | 1.42 ± 0.027 | 1.6 ± 0.041
Cc1cnc(Nc2ccc(N3CCN(C)CC3)cc2)nc1Nc1cccc(S(=O)(=O)NC(C)(C)C)c1 | 1.36 ± 0.025 | 1.51 ± 0.04 | 1.65 ± 0.027
